Results on 40 compounds are retold here after PubChem BioAssay (Tox21).

Structures are written as SMILES. Where “and” joins values, the source holds several entries; their conditions need not be identical. Identical values can stand only once. Inconclusive results are not listed. Calls of active or inactive are those of the source. Calls follow the shape of the dose curve; as a rule, active = well fitted cell-killing curve with a large enough effect in the repeat runs; inconclusive = weak or mixed curves; inactive = no such curve, though single readings can be large or run the other way.
% is scaled to controls: 0 for no effect and ±100 for the full control effect; potency is read from the fitted curve at half-maximal effect.

The nature of this test: qHTS assay for identifying genotoxic compounds that show differential cytotoxicity against isogenic chicken DT40 cell lines with known DNA damage response pathways - Rad54/Ku70 mutant cell line (AID 743015). Also: nearly all actives have a fitted effect of over 60% in size. As to conditions: DT40 Rad54/Ku70 mutant viability, CellTiter-Glo, 40 h; series mostly up to 66.8 µM; activity change, negative = cytotoxicity: at the top concentration. The text has this:
National Center for Advancing Translational Sciences [NCATS]
NIH Chemical Genomics Center [NCGC]
U.S. Environmental Protection Agency [EPA]
National Institutes of Environmental Health Sciences [NIEHS]
National Toxicology Program [NTP]
U.S. Food and Drug Administration [FDA]
DNA repair pathways play a critical role in cellular homeostasis by repairing DNA damage induced by endogenous processes and xenobiotics. Isogenic chicken DT40 cell lines deficient in different DNA repair pathways can be used to identify genotoxic compounds and aid in characterizing the nature of the DNA damage induced. Two DNA repair-deficient cell lines with disrupted genes, Rad54/Ku70 or Rev3, were used to screen the Tox21 10K compound library. Possible genotoxicity was based on the presence of a significant increase in cytotoxicity in one or more of the DNA repair-deficient cell lines compared to that observed in the parental DNA repair-proficient cell line. CellTiter Glo viability assay (Promega, Madison, WI) was used to measure cell viability in these cells after compound treatment. This assay includes the data from the Rad54/Ku70 mutant cell line.
Tox21 Assay Protocol Summary:
300 DT40 mutant cells in 5 uL/well were dispensed into white, solid-bottom 1536-well plates using a Multidrop Combi (ThermoFisher Scientific, Waltham, MA) dispenser. After the assay plates were incubated at 37 C/5% CO2 for approximately 0.5 hour, 23 nL of compounds dissolved in DMSO, positive controls or DMSO only was transferred into the assay plate by a pintool work station (Kalypsys, San Diego, CA). The assay plates were incubated at 37 C/5% CO2 for 40 hours. After 5 uL per well of CellTiter-Glo reagent was added into each well of the assay plates, the plates were incubated for 30 min at room temperature and the luminescence intensity of the plates was measured using a ViewLux (PerkinElmer, Shelton, CT) plate reader.
A general note: qHTS replaces the single test concentration by a dilution series.
With `CC(C)C[C@H]1C(=O)N2CCC[C@H]2[C@]2(O)O[C@](NC(=O)[C@@H]3C[C@@H]4c5cccc6[nH]cc(c56)C[C@H]4N(C)C3)(C(C)C)C(=O)N12`, the Potency is 29.8 µM (active).
Take `O=C1CCO1`: the “activity change, negative = cytotoxicity” value is 7.37% (inactive).
Still for that read-out and setting: as for `C[C@@H](CO)NC(=O)[C@@H]1C=C2c3cccc4[nH]cc(c34)C[C@H]2N(C)C1`, the figure is 2.43% (inactive).
In the case of `CCCCCCCCCC(=O)O[C@H]1CC[C@H]2[C@@H]3CCC4=CC(=O)CC[C@]4(C)[C@H]3CC[C@]12C`, the “activity change, negative = cytotoxicity” value is 9.32% (inactive).
For the compound `CC(C)[C@@]1(NC(=O)[C@@H]2C[C@@H]3c4cccc5[nH]cc(c45)C[C@H]3N(C)C2)O[C@@]2(O)[C@@H]3CCCN3C(=O)[C@H](Cc3ccccc3)N2C1=O`, the Potency was 23.7 µM (active) and 26.6 µM (active).
In the case of `Clc1ccccc1-c1ccccc1Cl`, the “activity change, negative = cytotoxicity” value is -17% [at 95.1 µM] (inactive).
On to `CN1CSC(=S)N(C)C1`, for which the Potency is 6.08 µM (active) and 4.84 µM (active).
As for `CCCCCc1cc(O)c2c(c1)OC(C)(C)[C@@H]1CCC(C)=C[C@@H]21`, the Potency is 10.6 µM (active).
Consider `O=C(Nc1ccccc1-c1ccc(Cl)cc1)c1cccnc1Cl`, for which the Potency is 66.7 µM (active).
Same read-out and setting: in the case of `C/C(=C\c1csc(C)n1)[C@@H]1C[C@@H]2O[C@]2(C)CCC[C@H](C)[C@H](O)[C@@H](C)C(=O)C(C)(C)[C@@H](O)CC(=O)O1` it was 0.0038 µM (active).
`N#CC1(N2CCCCC2)CCCCC1`: the “activity change, negative = cytotoxicity” value is 1.9% (inactive).
The same measure, in the same setting: as for `COc1ccc(OC)c([C@@H](O)[C@H](C)N)c1`, the figure is 4.48% (inactive); as for `COc1cc(C[C@H](C)N)c(OC)cc1C`, -11.1% [at 95.1 µM] (inactive).
Still for that read-out and setting: in the case of `O=P(O)(O)C(Cl)(Cl)P(=O)(O)O` it was 8.06% (inactive); in that of `Oc1ccc2c3c1O[C@H]1[C@@H](O)CC[C@@]4(O)[C@@H](C2)N(CC2CCC2)CC[C@]314`, -19.1% (inactive).
On to `CNC(=O)Oc1ccccc1C(=O)Nc1ccccc1`, for which the Potency is 29.8 µM (active).
Consider `OCC(c1ccc(Cl)cc1)c1ccc(Cl)cc1`, for which the Potency is 15.4 µM (active).
Consider `CC(N)Cc1ccc(O)cc1` (stereo not given), for which the “activity change, negative = cytotoxicity” value is 11.5% (inactive).
Same read-out and setting: as for `CN1CC[C@@]23CCCC[C@@H]2[C@@H]1Cc1ccc(O)cc13`, the figure is -14.2% (inactive); as for `CN[C@@H](C)Cc1ccccc1`, -5.02% (inactive).
As for `C[C@H]1CC[C@]2(NC1)O[C@H]1C[C@H]3[C@@H]4CC[C@H]5C[C@@H](O[C@@H]6O[C@H](CO)[C@H](O[C@@H]7O[C@H](CO)[C@@H](O)[C@H](O[C@@H]8OC[C@@H](O)[C@H](O)[C@H]8O)[C@H]7O[C@@H]7O[C@H](CO)[C@@H](O)[C@H](O)[C@H]7O)[C@H](O)[C@H]6O)CC[C@]5(C)[C@H]4CC[C@]3(C)[C@H]1[C@@H]2C`, the Potency is 2.37 µM (active).
For `Clc1ccc2c(c1)C(c1ccccc1)=NCc1nncn1-2`, the “activity change, negative = cytotoxicity” value is 2.37% (inactive).
As to `ClC1=C(Cl)[C@]2(Cl)[C@@H]3[C@@H](Cl)[C@H]4O[C@H]4[C@@H]3C1(Cl)C2(Cl)Cl`, the Potency is 61.1 µM (active).
Take `CC(=O)[C@@]1(O)CC[C@H]2[C@@H]3CCC4=CC(=O)CC[C@]4(C)C3(F)[C@@H](O)C[C@@]21C` (stereo not given in full): the “activity change, negative = cytotoxicity” value is -17.8% (inactive).
Same read-out and setting: as for `CCCCCCC(=O)O[C@H]1CC[C@H]2[C@@H]3CC[C@H]4CC(=O)C=C(C)[C@]4(C)[C@H]3CC[C@]12C`, the figure is 12.6% (inactive).
Consider `CC(C)[C@H]1C(=O)N2CCC[C@H]2[C@]2(O)O[C@](NC(=O)[C@@H]3C[C@@H]4c5cccc6[nH]cc(c56)C[C@H]4N(C)C3)(C(C)C)C(=O)N12`, for which the Potency is 26.6 µM (active).
For the compound `COC1=CC=C2[C@H]3Cc4ccc(OC)c5c4[C@@]2(CCN3C)[C@H]1O5`, the “activity change, negative = cytotoxicity” value is 2.45% [at 30.7 µM] (inactive).
Same read-out and setting: in the case of `CN(C)CCCCCCN(C)C` (tested in a mixture with another compound) it was 4.82% (inactive).
Still for that read-out and setting: in the case of `CCCCc1ccc(C(=O)O)nc1` it was 1.43% (inactive).
Turning to `CCCCCc1cc(O)c2c(c1)OC(C)(C)c1ccc(C)cc1-2`, the Potency is 11.9 µM (active).
Consider `CC(N)Cc1ccc2c(c1)OCO2` (stereo not given), for which the “activity change, negative = cytotoxicity” value is 0.363% (inactive).
Same read-out and setting: in the case of `c1ccc2c(c1)Sc1ccccc1N2C[C@@H]1CN2CCC1CC2` it was -8.58% (inactive); in that of `O=P1(N(CCCl)CCCl)NC(OO)CCO1` (stereo not given), -13.8% (inactive); in that of `C[C@@H]([C@H](O)c1ccccc1)N(C)C`, 1.4% (inactive).
For the compound `O=c1[nH]cc(N(CCCl)CCCl)c(=O)[nH]1`, the “activity change, negative = cytotoxicity” value is -8.56% (inactive).
As to `CC(C)NC(C)Cc1ccc(I)cc1` (stereo not given), the Potency was 13.3 µM (active).
As to `S=C(S)N1CCNCC1`, the “activity change, negative = cytotoxicity” value is 1.81% (inactive).
As for `O=C1CN(O)C(c2ccccc2)=c2cc(Cl)ccc2=N1`, the “activity change, negative = cytotoxicity” value was 0.597% (inactive).
Regarding `CC(=O)Oc1ccc2c3c1O[C@H]1[C@@H](OC(C)=O)C=C[C@H]4[C@@H](C2)N(C)CC[C@@]341`, the “activity change, negative = cytotoxicity” value is -0.35% (inactive).
On to `[H+].[H+].[Hg+2].[O-]B([O-])[O-].[c-]1ccccc1`, for which the Potency was 0.335 µM (active).
